According to PubChem BioAssay (NCI):
Compounds without any hit were thinned out: in the full panel of roughly 83,000, 20% have a hit.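 Assay: single dose, 48 h. Readout: percent growth (0 = no net growth; negative = cell death). Active: <10.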 The source made the active and inactive calls.

What was measured:
Assay in all cases: NCI-60 one-dose screen, 48 h (100 = growth as untreated, 0 = no growth, -100 = all killed)
Conditions in all cases: 10 µM unless noted
[1] = test system: NCI-H23 lung
[2] = test system: NCI-H226 lung
[3] = test system: NCI-H322M lung
[4] = test system: HOP-62 NSCLC
[5] = test system: NCI-H460 lung
[6] = test system: HOP-92 NSCLC
[7] = test system: NCI-H522 lung
[8] = test system: A549/ATCC NSCLC
[9] = test system: 786-0 renal
[10] = test system: COLO 205 colon

Measured: growth

Cc1ccccc1C(=O)c1ccccc1C(=O)O
inactive: [1] 100% | [2] 110% | [3] 108% | [4] 106% | [5] 111% | [6] 105% | [7] 102% | [8] 103% | [9] 97.9% | [10] 115%

COC(=O)[C@H]1[C@H](OC)[C@@H](OC(=O)/C=C/c2ccncc2)CC2CN3CCc4c([nH]c5cc(OC)ccc45)[C@@H]3C[C@@H]21 (stereo partly specified)
inactive: [1] 97% | [2] 73.7% | [3] 78.4% | [4] 78.5% | [5] 92.5% | [7] 72% | [8] 82.9% | [9] 83.5% | [10] 79.2%
active: [6] 1.2%

C[C@]12CC[C@@H]3c4cc(O)c(O)cc4CC[C@H]3[C@@H]1CC[C@@H]2O
inactive: [1] 64.5% | [2] 97.8% | [3] 60.6% | [4] 44.4% | [5] 29.5% | [6] 18.1% | [8] 43.3% | [9] 43% | [10] 115%
active: [7] -8.58%

COc1ccc(C(=O)/C=C/c2cc(C(=O)c3cc(OC)c(OC)c(OC)c3)ccc2OC)cc1
active: [7] -0.114%
inactive: [1] 72.9% | [2] 90.7% | [3] 91.5% | [4] 100% | [5] 88.6% | [6] 70.5% | [8] 85.3% | [9] 89.4% | [10] 75.9%

CCc1cccc(C)c1NC(=O)c1sc2nc3c(cc2c1N)C(=O)CCC3
active: [5] 8.12% | [7] -0.871% | [10] -7.24%
inactive: [1] 39.1% | [2] 62.1% | [3] 51.3% | [4] 23.3% | [6] 79.2% | [8] 22.9% | [9] 38.7%

NC(=O)c1c(NC(=O)c2ccc(OCC3CCCO3)cc2)sc2c1CCCC2 (stereo unspecified)
inactive: [1] 100% | [2] 83.8% | [3] 99.8% | [4] 108% | [5] 106% | [6] 66.9% | [7] 87.3% | [8] 35.5% | [9] 95.5% | [10] 111%

Nc1c(C(=O)Nc2cccc(C(F)(F)F)c2)sc2nc3c(cc12)C(O)CCC3 (stereo unspecified)
active: [10] 9.16%
inactive: [1] 39.5% | [2] 56.3% | [3] 27.2% | [4] 40.7% | [5] 14.5% | [6] 67.2% | [7] 19.3% | [8] 24.7% | [9] 47.4%

COc1ccc(NC(=O)CSc2nc3ccc(Cl)cc3c(=O)n2-c2ccccc2C(F)(F)F)c(OC)c1OC
active: [6] -2.83%
inactive: [1] 79.6% | [2] 62% | [3] 86.6% | [4] 60.6% | [5] 82.4% | [7] 32.4% | [8] 72% | [10] 92.9%

COc1ccc(/C=C\c2cc(OC)c(OC)c(OC)c2)c(NS(=O)(=O)c2ccc(C(C)(C)C)cc2)c1O
inactive: [1] 23.5% | [2] 44.9% | [3] 64% | [4] 81.9% | [8] 27.4% | [9] 24.4%
active: [5] 8.21% | [7] -7.56% | [10] 1.63%

O=C(CN1CCN(c2cc3c(cc2F)c(=O)c(C(=O)O)cn3C2CC2)CC1)Nc1ccc(C(=O)/C=C/c2ccccc2)cc1
active: [5] 7.12% | [8] 4.12%
inactive: [1] 24% | [2] 57.4% | [3] 73.7% | [4] 59.4% | [7] 10.6% | [9] 23.2% | [10] 108%

c1ccn2nnnc2c1
inactive: [1] 94.8% | [2] 111% | [3] 102% | [4] 87% | [5] 105% | [7] 101% | [8] 94.3% | [9] 94.3% | [10] 90.6%

COc1ccc(C2=NN(c3ccc(S(N)(=O)=O)cc3)C(c3cn(-c4ccccc4)nc3-c3ccc(Cl)cc3)C2)cc1 (stereo unspecified)
inactive: [1] 93.9% | [2] 101% | [3] 94.4% | [4] 95.3% | [5] 89% | [7] 71.1% | [8] 74.6% | [9] 105% | [10] 93.7%

COc1ccc(-c2cn[nH]c2-c2cc(OC)c3c(c2)OCO3)cc1
active: [5] 8.74% | [7] -43.9% | [10] -44.2%
inactive: [1] 18.3% | [2] 47.7% | [3] 15% | [4] 22.1% | [8] 19.8% | [9] 26%

CC1Cc2c(N(C)C)ncnc2N(C)c2ccc(O)cc21 (stereo unspecified)
inactive: [1] 92.8% | [2] 104% | [3] 96.5% | [4] 72.8% | [5] 97.7% | [7] 49.1% | [8] 85.1% | [9] 81.4% | [10] 103%

COc1cc(Cn2c(-c3nonc3N)nc3ccccc32)ccc1C
inactive: [1] 25.1% | [2] 50.3% | [3] 58.8% | [4] 30.5% | [5] 11% | [8] 24.2% | [9] 40.3%
active: [7] -20% | [10] -9.7%

COc1cccc(C2CC(=O)Nc3c2c(C)nn3-c2nc3ccccc3[nH]2)c1OC (stereo unspecified)
inactive: [1] 50.5% | [2] 55.1% | [3] 60% | [4] 57.4% | [5] 50.2% | [7] 87.8% | [8] 34.4% | [9] 91.7%

COc1ccc(-n2cnc3c(sc4ncc(Cl)cc43)c2=O)cc1
inactive: [1] 93.4% | [2] 97.8% | [3] 45.7% | [4] 96.9% | [5] 49.1% | [7] 93.3% | [8] 67% | [9] 76.8% | [10] 113%

COc1cc(C(=O)OCCCCCCCCCCC[P+](c2ccccc2)(c2ccccc2)c2ccccc2)ccc1O
inactive: [2] 27.9%
active: [1] -18.2% | [3] 1.65% | [4] -83.8% | [5] -10.6% | [7] -50.3% | [8] -8.01% | [9] 5.62% | [10] -84.1%

CC(=O)Oc1cccc(OC(C)=O)c1OC(C)=O
inactive: [1] 111% | [2] 97.8% | [3] 99.7% | [4] 92.1% | [5] 110% | [7] 75.2% | [8] 72.6% | [9] 97.7% | [10] 107%

CCCCCCCCCCC/C=C\C[C@H](O)C/C=C1/C(=O)C=C[C@@H]1C/C=C\CCCC(=O)OC
active: [1] -25.2% | [2] -45.9% | [4] -16.1% | [5] -31.4% | [7] -41.9% | [9] -3.32%
inactive: [3] 69.8% | [8] 15.6%

CCC(=O)Nc1ccccc1C#C/C=C\C#Cc1ccccc1SC
inactive: [1] 79.9% | [2] 76.4% | [3] 101% | [4] 66.5% | [5] 28.6% | [7] 84.4% | [8] 62.4% | [9] 87.7% | [10] 66.2%

COc1ccc(OC)c(NC(=O)c2cc(S(=O)(=O)N3CCc4ccccc43)ccc2OC)c1
inactive: [1] 86.7% | [2] 92.1% | [3] 109% | [4] 100% | [5] 108% | [7] 78.6% | [8] 78.9% | [9] 89.8% | [10] 87.5%

Oc1ccc(N=Cc2ccccc2)cc1
inactive: [1] 88.5% | [2] 111% | [3] 103% | [4] 115% | [5] 102% | [7] 67.7% | [8] 103% | [10] 113%

Cc1nc(Nc2cccnc2)sc1C(=O)/C=C/c1ccc(F)cc1
inactive: [1] 82.3% | [2] 55.7% | [3] 47.9% | [4] 30.4% | [5] 59.8% | [7] 52% | [8] 25.2% | [9] 13.8% | [10] 56.4%

COc1ccc(N=C2NN=C(c3ccc(F)cc3)CS2)cc1OC
inactive: [1] 104% | [2] 78.5% | [3] 96.4% | [4] 96.3% | [5] 107% | [7] 89% | [8] 92.4% | [9] 88% | [10] 98.7%

Nc1c(C(=O)Nc2ccccc2)sc2nc3c(cc12)CCCCC3
active: [4] 7.61% | [5] 6.63% | [10] 9.29%
inactive: [1] 36.6% | [2] 27.3% | [3] 21.3% | [7] 30.2% | [8] 18.4% | [9] 15.7%

Cc1ccc(S(=O)(=O)OC2COCOC2C(OS(=O)(=O)c2ccc(C)cc2)C2OCOCC2OS(=O)(=O)c2ccc(C)cc2)cc1 (stereo unspecified)
inactive: [1] 109% | [2] 95.2% | [3] 96.3% | [4] 99.4% | [5] 110% | [6] 104% | [7] 98.3% | [8] 93.6% | [10] 108%

CCN1C(=O)N(CC)C2C1NN=c1s/c(=C\c3cccc(F)c3)c(=O)n12 (stereo unspecified)
inactive: [1] 33.9% | [2] 105% | [3] 49.6% | [4] 42.2% | [8] 27% | [9] 12.2%
active: [5] 1.33% | [7] -0.955% | [10] -5.47%
